The source of these data is the supplement of paper PMC6555819.

In this assay the test system is VDR:RXRa (NR concentration 270 nM, RXRa partner concentration 90 nM). Briefly: PBM binding z-score (relative to random genomic background probes); higher = stronger binding; sequences stand for … in GC…GCGATTGACAGCGTAGAATGAAGG
How it is done:
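Protein-binding microarray (Agilent 4x180K custom design, double-stranded 60-nt probes: 5' GC cap, 34-nt variable region, 24-nt constant primer region; full probe sequence given). Purified or IVT nuclear receptor:RXRα heterodimers (3:1 NR:RXRα, mostly 270:90 nM) or homodimers were incubated for 1 h in PBS with 2% milk and no ligand, then detected with Alexa488 antibodies. Fluorescence from o1-orientation probes (~5 replicates averaged) was converted to z-scores against 500 random hg19 background probes. Variable regions are seed direct-repeat (DR0–DR5) sites, all their single-nucleotide variants and half-site ablations.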
Regarding AGAACGAGGGCAGTGAGTTGATAGCACGGGTGGC, the PBM binding z-score is 3.91.

On to GCTGCTAGGTCAACTCATGGTCAGCTAAAGCTCG, for which the PBM binding z-score turned out to be 1.71.

Regarding GCAGACAGGTGAAACGCAGGTTACTCAGGGTGGC, the PBM binding z-score is -0.128.

Regarding AGAATGAAGTTATACGTAGATCAGGGAAGAAAGT, the PBM binding z-score is -0.299.

As to CCTAGTTGGTCAAGGCCACACACGCTATAGGTAC, the PBM binding z-score is 0.31.

As for TCTTGTAGATCAAACAGGTTAAGAAAGCCTGAGT, the PBM binding z-score was determined as 0.979.

For CCTGCTGGGCCATCAGGTCATTGATATCAACGTT, the PBM binding z-score is 1.59.

Turning to ATCTCTCGGTAAGACTCAGTTCAGTGAAGAACGC, the PBM binding z-score was found to be 0.848.

Sequence TCATAAAGGTAAAGGTGAAAGTCGAACGATATGA showed a PBM binding z-score of 0.948.

ATATGTAGGTTAGCTGGGGTCATTCAAACTAGGC registered a PBM binding z-score of 6.37.

As for CCTGCTAGGTCATGGTTAGCTAATCTACAGTATG, the PBM binding z-score is 1.39.

In turn, TAGCCTGGGTCATTCAGGGGCCAGTATAGAAAGC registered a PBM binding z-score of 2.82.

CCTTACTGGTCACGAGGTTATAGCACGACGAGCG returned a PBM binding z-score of 1.86.

CCTAGTGGGTCAAGGTCACACACGCTATAGGTAC gave a PBM binding z-score of 4.64.

With TCATATAGGTAAAAGGTGAAAGTAGGTGTGGTAA, the PBM binding z-score was 1.93.

In turn, ACAGACAGGTGATGAAGGTAACTCCGGCTATCAT gave a PBM binding z-score of 0.125.

Take GGAACGAGGGCATGTTGATAGCAGAGTTTGATGG: the PBM binding z-score stood at 0.929.

ATCTCTAAGTAAAAGTTCAGTGAATCCCGAGGAT: the PBM binding z-score amounted to 1.05.

In turn, GCGACTGGGGCATCAGCAGGTTACCGTAACTTAA returned a PBM binding z-score of -0.147.

ATTACAGGGTCACTAGGCCAGAGTAGGTACGAAT had a PBM binding z-score of 4.19.

The sequence ACAGACAGGTGAGTGAAGCTAACTCAGCTGGACG came in with a PBM binding z-score of -0.513.

Take TGAATGAGGTTATAAGTTCAGGGAACGTTGCAAA: the PBM binding z-score amounted to 3.67.

AGAACGAGGTTAAGATCAGGGAAACAGAATACAT displayed a PBM binding z-score of 1.36.

Turning to CTACCAATGTGAACAAGGTCGTTGATTACTATTC, the PBM binding z-score is 3.77.

ATCTCTAGGTAAGACTCAGTTCAGTGAGGAACGC returned a PBM binding z-score of 0.748.

Turning to TCTGCTTGGTCAGTTGGTCAGCTAACGAGCTGCC, the PBM binding z-score was -0.451.

TGTCATAGTTCAAAGGTAACGTAAGTATCCACAC: the PBM binding z-score turned out to be 2.96.

ACTATTACTTGAGACGAGGGCAACCGATAGGTTG displayed a PBM binding z-score of 0.736.

Sequence TCTTGTAGATCAAAGGTTCAGAAAGCCGAAGCCT showed a PBM binding z-score of 1.47.

In the case of CCTATTAGTTGACCATAAGGGCAACCGGAGCTCG, the PBM binding z-score is 0.682.

In turn, GCGACTGGGGCAAAGCAGGTTAACATAAGGTTGG gave a PBM binding z-score of 0.364.

In turn, CGAACGAGGGAATGAGTTGATAGCAAATGCCGAT came in with a PBM binding z-score of -0.28.

Turning to AGACCGAGGGCACGCTGAGTTGATAGCAGAGTAG, the PBM binding z-score is 2.21.

Consider CAGCCTAGGTCAGGGCCATTATAGGAGGAACGTT, for which the PBM binding z-score came out at 0.399.

CGTCCGAGGTCAGCAGGTCAGTGAAAGCGACGTG yielded a PBM binding z-score of 4.86.

In turn, ATCGAAAGGTCGTGAGGTTAGTATACAGAAAGGC gave a PBM binding z-score of 4.66.

CCGACTGGGGCAGGAAGGTTACCATACCATCCGG: the PBM binding z-score amounted to 0.235.

In turn, CCTAGCAGGTCAATCTGGGTCACTCAAGGCTTGA had a PBM binding z-score of 4.94.

In turn, TCTATTAGTTGTAGGGCAACCGACGAGTCCGTTT gave a PBM binding z-score of 0.713.

As to CAGCCTAGGTCAGCGCCAGTATAGGAGGAACGTT, the PBM binding z-score amounted to 0.303.
